UBC13 inh: UBC13 polyubiquitin chain formation inhibitors, primary screen, biochemical, TR-FRET, uHTS. Ubiquitin-conjugating enzyme E2 N (Homo sapiens), P61088. inhibition, % at 20 µM. actives 0.47% (n = 330,000); in the data active means inhibition above about 45%, passing the limit was not always enough
Target sequence (P61088 whole entry, looked up): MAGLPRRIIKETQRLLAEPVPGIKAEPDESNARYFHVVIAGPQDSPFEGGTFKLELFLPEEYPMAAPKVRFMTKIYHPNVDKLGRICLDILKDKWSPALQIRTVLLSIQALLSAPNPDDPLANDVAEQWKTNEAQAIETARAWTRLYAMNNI
NR3A LBD binder: binders of NR3A ligand-binding domain, primary screen, biophysical, differential scanning fluorimetry, uHTS. Glutamate receptor ionotropic, NMDA 3A (GRIN3A) ligand-binding domain. NR3A LBD differential scanning fluorimetry, Tm shift; 0% = protein alone, 100% = glycine-bound protein. AID 1259313, 2017. Tm shift relative to glycine control, % at 25 µM. actives 2.5% (n = 340,000);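 active means melting temperature shift of at least 10% of the positive control shift, at one fixed dose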
dFosB act: activators of delta FosB homodimer, primary screen, biochemical, fluorescence polarization, TAMRA-CDK5 oligo, single point; actives 0.99% (n = 340,000); Protein FosB (Mus musculus), P13346; purified delta FosB; percent of positive-control signal above neutral wells; activation, % at 25 µM;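 active means mean activation above about 17%, with every replicate also reaching it, limit read from the data, passing the limit was not always enough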
Target sequence (P13346 whole entry, looked up): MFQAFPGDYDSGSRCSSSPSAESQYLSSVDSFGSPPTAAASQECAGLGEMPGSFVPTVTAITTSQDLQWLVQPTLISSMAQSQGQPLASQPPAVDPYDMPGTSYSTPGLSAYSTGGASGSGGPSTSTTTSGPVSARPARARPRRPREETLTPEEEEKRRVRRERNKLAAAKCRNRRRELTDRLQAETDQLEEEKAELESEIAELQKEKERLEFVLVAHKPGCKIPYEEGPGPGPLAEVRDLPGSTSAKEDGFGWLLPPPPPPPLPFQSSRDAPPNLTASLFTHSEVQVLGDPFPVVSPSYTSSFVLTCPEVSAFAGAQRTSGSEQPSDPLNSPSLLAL
NALP1 inh: NALP1 inflammasome inhibitors in reconstituted yeast, colorimetric, S. cerevisiae, triplicate retest | S. cerevisiae NALP1/ASC/caspase-1 growth, X-gal OD620, 72 h | inhibition, % at 10 µM | actives 0.61% (n = 280,000) | AID 2071, 2009; in the data active means inhibition mostly above about 24%, no sharp cut-off; inactive means mostly below about 32%
Yeast superoxide: reduction of superoxide in aged yeast, primary screen, HTS; superoxide response (% of plate mean), % at 10 µM; AID 2690, 2010; actives 0.18% (n = 330,000); S. cerevisiae aged cells, superoxide DHE fluorescence; hits give low values;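 active means superoxide response under a set limit, about three screen SD below normal, cut at about 65% in these data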;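 further: yeast aged for seven days with compound at 30 °C before DHE staining; 100% = average MFI of all compound-treated wells on the plate with controls excluded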
Numbers without * were called inactive. A selection: hits, their analogues and other compounds. The true share with any hit is near 4.3%.

Screening Cc1ccc(OCC(O)CN2CCC(Cc3ccccc3)CC2)c(C)c1 (stereo not given) returned UBC13 inh 10, NR3A LBD binder -1, dFosB act -19, NALP1 inh 22 and Yeast superoxide 87.
For CC(NC(=O)COC(=O)c1cc(=O)c2ccccc2o1)c1ccccc1 (stereo not given) the results were UBC13 inh -20, NR3A LBD binder 1, dFosB act 3 and Yeast superoxide 105.
CC(=O)c1cccc(NC(=O)Nc2ccc3c(c2)OCO3)c1 was read as UBC13 inh 7, NR3A LBD binder 13*, dFosB act -4, NALP1 inh -9 and Yeast superoxide 94.
CC(C)(C)c1ccc(C(=O)NCC(=O)N2CCCCCC2)cc1 was read as UBC13 inh -2, NR3A LBD binder -1, dFosB act 0, NALP1 inh 12 and Yeast superoxide 101.
Screening O=C(Nc1cccc([N+](=O)[O-])c1)C1CC(=O)N(C2CCCCC2)C1 (stereo not given) returned UBC13 inh 6, NR3A LBD binder 14*, dFosB act -10, NALP1 inh -9 and Yeast superoxide 98.
Cc1cc(N/N=C/c2ccccc2O)nc(-c2ccccc2O)n1 was read as UBC13 inh 4, NR3A LBD binder 25*, dFosB act 3, NALP1 inh 24 and Yeast superoxide 88.
For COc1ccc(C(CC(=O)N2CCCC(C)C2)c2c(OC)cc(OC)c3c(-c4ccccc4)cc(=O)oc23)cc1 (stereo not given) the results were UBC13 inh -16, NR3A LBD binder 16*, dFosB act -21, NALP1 inh 0 and Yeast superoxide 99.
CCOc1ccc(C(=O)Nc2ccc(NC(=O)c3ccccc3)c(C)c2)cc1[N+](=O)[O-] was read as UBC13 inh -4, NR3A LBD binder 18*, dFosB act 5, NALP1 inh 19 and Yeast superoxide 110.
`O=C(CSc1nc(-c2ccc(F)cc2)nc2ccc(F)cc12)Nc1cccc(C(=O)O)c1` gave UBC13 inh 10, NR3A LBD binder 10, dFosB act -4, NALP1 inh -5 and Yeast superoxide 116.
Cc1ccc(CN2C(=O)N/C(=C\c3ccc(N4CCOCC4)cc3)C2=O)cc1 was read as UBC13 inh -4, NR3A LBD binder 17*, dFosB act -3, NALP1 inh 27 and Yeast superoxide 114.
For CCOC(=O)N1CCN(S(=O)(=O)c2ccc(C(=O)N(CCN(C)C)c3nc4ccc(CC)cc4s3)cc2)CC1 the results were UBC13 inh 13, NR3A LBD binder -1, dFosB act 12, NALP1 inh 9 and Yeast superoxide 111.
For O=C(O)c1ccc(NC(=O)c2ccccc2NC(=O)c2ccccc2Cl)cc1 the results were UBC13 inh 3, NR3A LBD binder -2, dFosB act -1, NALP1 inh 20 and Yeast superoxide 125.
`O=C(c1cccc(Br)c1)N1CCCC1` gave UBC13 inh 5, NR3A LBD binder 13*, dFosB act -4, NALP1 inh 4 and Yeast superoxide 88.
Screening O=C(Nc1ccccc1)/C(=C\c1ccc(F)cc1)NC(=O)c1ccco1 returned UBC13 inh 7, NR3A LBD binder 0, dFosB act -9, NALP1 inh 10 and Yeast superoxide 107.
For CN1CCc2cccc3c2C1Cc1ccc(O)c(O)c1-3 (stereo not given) the results were UBC13 inh 15, NR3A LBD binder 2, dFosB act -5, NALP1 inh 34 and Yeast superoxide 102.
COc1cc(C(=O)NC(C)Cc2ccccn2)ccc1OC1CCN(C(C)=O)CC1 (stereo not given) was read as UBC13 inh 4, NR3A LBD binder 1, dFosB act 2 and NALP1 inh 5.
`Cc1snc(S(=O)(=O)/C(C#N)=N/Nc2ccc(C(F)(F)F)cc2)c1C#N` gave UBC13 inh -17, NR3A LBD binder 24*, dFosB act -5, NALP1 inh -5 and Yeast superoxide 93.
COc1ccc(/C=C2\SC(=S)N(CCCC(=O)NNC(=O)c3ccccc3O)C2=O)cc1 was read as UBC13 inh -18, NR3A LBD binder 6, dFosB act 45*, NALP1 inh 5 and Yeast superoxide 98.
CC(C)NC(=O)N(C)C[C@H]1Oc2c(NC(=O)Nc3ccccc3)cccc2C(=O)N([C@H](C)CO)C[C@@H]1C was read as UBC13 inh 0, NR3A LBD binder 2, dFosB act 5 and Yeast superoxide 98.
For O=C(Nc1cccc(Cl)c1)C1=Cc2cc(Cl)ccc2OC1 the results were UBC13 inh 2, NR3A LBD binder 20*, dFosB act 4, NALP1 inh 8 and Yeast superoxide 98.
CCOc1ccc(C2c3c(oc4cc(C)c(C)cc4c3=O)C(=O)N2CCCN(C)C)cc1OC (stereo not given) was read as UBC13 inh 8, NR3A LBD binder -4, dFosB act 29*, NALP1 inh 2 and Yeast superoxide 107.
Screening CCOC(=O)C1CCN(C(=O)COC(=O)CN(C)S(=O)(=O)c2ccc(NC(C)=O)cc2)CC1 returned UBC13 inh 7, NR3A LBD binder 10*, dFosB act 1, NALP1 inh 12 and Yeast superoxide 102.
Screening Cc1ccc(-c2nnc3ccc(SCC(=O)N4CCCc5ccccc54)nn23)cc1 returned UBC13 inh 2, NR3A LBD binder 18*, dFosB act -15, NALP1 inh 6 and Yeast superoxide 98.
For Cc1cccc(NC(=O)Nc2c(C)n(C)n(-c3ccccc3)c2=O)c1C the results were UBC13 inh 6, NR3A LBD binder 2, dFosB act -4, NALP1 inh 6 and Yeast superoxide 102.
`O=C(COc1ccc(Cl)c(Cl)c1)NN1C(=O)C2C(C1=O)C1C=CC2C12CC2` (stereo not given) gave UBC13 inh 7, NR3A LBD binder -11, dFosB act 0, NALP1 inh 4 and Yeast superoxide 106.
`CC(C)CNC(=O)C(=O)NCC1OCCN1S(=O)(=O)c1cccs1` (stereo not given) gave UBC13 inh 0, NR3A LBD binder -5, dFosB act -1, NALP1 inh 8 and Yeast superoxide 86.
